Laboratory results: PubChem BioAssay AID492990 (National Center for Advancing Translational Sciences (NCATS), 2010)
Unmarked numbers belong to inactive results.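 How the source made its calls: active means clear integrase inhibition at one or more tested doses, judged significant by the depositor; inactive means only baseline response.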

Test system: HIV-1 integrase
Assay: Gel-Based Assay for Inhibitors of HIV Integrase: Counterscreen for TDP1
Settings: recombinant HIV-1 integrase, 32P DNA gel densitometry; series mostly up to 333 µM; inhibition %, high = inhibition: at the top concentration
Method: HIV Integrase enables the HIV virus to integrate its genetic material into host cells's DNA. This particular assay was utilized as a counterscreen for inhibitors of human tyrosyl DNA phosphodiesterase I (Tdp1). See probe development summary bioassay AID 485312 for further details on the tdp1 inhibitors project.
HIV-1 integrase catalytic assay was carried out as previously described [Marchand et al. Methods in Enzymology 2001] by mixing 400 nM recombinant integrase with 20 nM [32P] radiolabeled DNA substrate in a buffer containing 50 mM MOPS, pH 7.2, 7.5 mM MgCl2, 14.3 mM 2-mercaptoethanol, and the drug of interest or 10% DMSO. Reactions were incubated at 37 degrees C for 1 h and quenched by the addition of an equal volume of gel loading dye (formamide with 0.25% bromophenol blue, 0.25% xylene cyanol and 5 mM EDTA). Reaction products were separated on a 16% polyacrylamide denaturing sequencing gel. Dried gels were exposed overnight and visualized using a Typhoon 8600 (GE Healthcare, Piscataway, NJ). Densitometry analyses were performed using the ImageQuant software from GE Healthcare.

SMILES	inhibition %, high = inhibition [%]
O=c1c2ccccc2nc2sc(Nc3ccc4c(c3)CCC4)nn12	0.1
O=c1c2ccc(Br)cc2nc2sc(Nc3ccc4c(c3)CCC4)nn12	0.7
